# Data: PubChem BioAssay (Tox21)
# Records with an inconclusive call do not appear. Activity calls are given as the source filed them. Calls follow the shape of the full dose curve.
# Test: qHTS assay to identify small molecule agonists of the progesterone receptor (PR) signaling pathway - cell viability counter screen (AID 1346799); also: nearly all actives have a fitted effect of over 45% in size
# Conditions: PR-UAS-bla HEK293T viability, CellTiter-Glo luminescence, 16 h; series mostly up to 92.4 µM; activity change, negative = cytotoxicity: at the top concentration
# In short: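 Viability was scored by ATP luminescence (CellTiter-Glo, 30 min, room temperature) in the same wells used for the reporter readout, after 16 hr compound exposure of PR-UAS-bla HEK293T cells.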
# % is scaled to controls: 0 for no effect and ±100 for the full control effect; potency is read from the fitted curve at half-maximal effect.
SMILES,"activity change, negative = cytotoxicity",Potency
CC[N+](C)(CC)CCOC(=O)C1c2ccccc2Oc2ccccc21,-8.94% [at 42.5 µM] (inactive),
CO/N=C(\C(=O)N[C@@H]1C(=O)N2C(C(=O)O)=C(CSc3nc(=O)c(O)nn3C)CS[C@H]12)c1csc(N)n1,-0.722% [at 42.5 µM] (inactive),
CC(=O)N[C@H]1[C@H]([C@H](O)[C@H](O)CO)OC(C(=O)O)=C[C@@H]1N=C(N)N,10.9% [at 42.5 µM] (inactive),
CCOc1ccc2nc(S(N)(=O)=O)sc2c1,27.9% [at 42.5 µM] (inactive),
NC(=O)N[C@@H](CCC(=O)O)C(=O)O,6.82% [at 42.5 µM] (inactive),
CNCC(O)c1ccc(O)c(O)c1 (stereo not drawn),6.98% [at 42.5 µM] (inactive),
Nc1ccccn1,14.7% (inactive),
O=C(O)CC(C(=O)O)S(=O)(=O)O (stereo not drawn),0.921% (inactive),
CO[C@@]1(NC(=O)C(C(=O)O)c2ccc(O)cc2)C(=O)N2C(C(=O)O)=C(CSc3nnnn3C)CO[C@@H]21 (stereo partly drawn),-5.79% [at 42.5 µM] (inactive),
O=S(=O)(O)c1cccc2ccccc12,16.1% (inactive),
CC[N+](CC)(CC(=O)Nc1c(C)cccc1C)Cc1ccccc1 (tested in a mixture with another compound),-9.27% [at 42.5 µM] (inactive),
CN(C)C(=O)Oc1cccc([N+](C)(C)C)c1,6% [at 42.5 µM] (inactive),
CCN[C@@H]1C[C@H](N)[C@@H](OC2OC(CN)=CCC2N)[C@H](O)[C@H]1O[C@H]1OC[C@](C)(O)[C@H](NC)[C@H]1O (stereo partly drawn),-2.08% [at 0.349 µM] (inactive),
O=C(O)CNC(=O)c1ccc(CO)o1,-13.3% (inactive),
CC(C)(C)C(=O)Oc1ccc(S(=O)(=O)Nc2ccccc2C(=O)NCC(=O)O)cc1,-6.25% [at 42.5 µM] (inactive),
NCCCC[C@H](N[C@@H](CCc1ccccc1)C(=O)O)C(=O)N1CCC[C@H]1C(=O)O,4.1% [at 42.5 µM] (inactive),
CC(C(=O)O)c1cccc(Oc2ccccc2)c1 (stereo not drawn),-22.1% [at 42.5 µM] (inactive),
COc1cc(C)nc(-n2nc(C)cc2OC)n1,,8.41 µM (active)
CCCCCCCCCCCCCCCCCCO,2.81% [at 42.5 µM] (inactive),
CC12CCC(C(=O)C1=O)C2(C)C (stereo not drawn),9.71% (inactive),
Cc1ccc(C(=O)c2ccc(CC(=O)O)n2C)cc1,1.68% [at 42.5 µM] (inactive),
C[N+]1(C)CCCC(OC(=O)C(O)(c2ccccc2)c2ccccc2)C1 (stereo not drawn),4.65% [at 42.5 µM] (inactive),
CCCCCCCCCCCCCCC(=O)O,2.74% (inactive),
NCCCC(N)(C(=O)O)C(F)F (stereo not drawn),-2.84% [at 42.5 µM] (inactive),
Cc1coc2ccccc2c1=O,4.35% [at 42.5 µM] (inactive),
CC(C)COC(=O)c1ccc(N)cc1,-2.26% [at 42.5 µM] (inactive),
CN1[C@@H]2CC[C@H]1CC(OC(=O)C(O)c1ccccc1)C2 (stereo partly drawn),-10% [at 42.5 µM] (inactive),
COc1cccc(OC)c1C(=O)N[C@@H]1C(=O)N2[C@@H]1SC(C)(C)[C@@H]2C(=O)O,-1.02% [at 42.5 µM] (inactive),
